Bioassay records: PubChem BioAssay, several laboratories
This is a sample that favours compounds with a hit; in the whole collection about 2.2% have one here.
TROY signal inh: blocks TROY-dependent signaling in reporter cells. Q293 LMP1-TROYcd NF-kB luciferase reporter, 4 h. inhibition, % at 10 µM. 360,000 compounds, 0.98% hits;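 active = compounds whose plate-normalised and pattern-corrected inhibition of the luciferase reporter signal at the single screening dose is 50% or more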
LGR2 inh: inhibitors of bursicon-induced Drosophila LGR2 receptor cAMP signaling; inhibition, % at 9.99 µM; AID 720647; HEK293 LGR2, CRE-luciferase, bursicon-stimulated, 4 h; 380,000 compounds, 0.35% hits;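 active = drop in luminescence signal, shown as inhibition above about 50% in the replicate tests, limit read from the data, passing the limit was not always enough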;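 note: agonist challenge used bursicon conditioned medium at about half maximal strength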
TWEAK-Fn14 inh: blocks TWEAK-Fn14 interaction in a reporter cell assay. TWEAK-stimulated Fn14 reporter cells, luciferase luminescence, 8 h. inhibition, % at 10 µM. 360,000 compounds, 2% hits. AID 1159606; in the data active = inhibition above about 50%
HSP90 refold inh: HSP90 refolding inhibition in rabbit reticulocyte lysate. luciferase refolding luminescence, 3 h. inhibition, % at 5.6 µM. 290,000 compounds, 0.91% hits. AID 1789;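 active = inhibition above the screen-wide mean plus 3 SD, computed separately per campaign, cut at about 16% in these data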;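 note: 0% = DMSO wells and 100% = 60 µM geldanamycin wells; inhibitors lower the luminescence because luciferase stays unfolded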
HSP90 inh confirm: confirmation of HSP90 inhibitors. shares compounds with HSP90 refold inh. rabbit reticulocyte lysate, luciferase refolding luminescence, 3 h. inhibition, % at 5.9 µM. 2,300 compounds, 64% hits. AID 1846; in the data active = inhibition above about 18%;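 note: 0% = vehicle wells and 100% = reference inhibitor wells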
luciferase ctr: counter-screen for HSP90 inhibitors: inhibitors of firefly luciferase; 2,300 compounds, 48% hits; purified native firefly luciferase, luminescence; AID 1847; shares compounds with HSP90 refold inh; inhibition, % at 5.9 µM;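 active = inhibition above the mean inhibition of all tested sample wells plus 3 SD, cut at about 10% in these data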;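 note: 0% = DMSO with luciferase and 100% = wells lacking luciferase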
Target sequence (P08659 whole entry, looked up): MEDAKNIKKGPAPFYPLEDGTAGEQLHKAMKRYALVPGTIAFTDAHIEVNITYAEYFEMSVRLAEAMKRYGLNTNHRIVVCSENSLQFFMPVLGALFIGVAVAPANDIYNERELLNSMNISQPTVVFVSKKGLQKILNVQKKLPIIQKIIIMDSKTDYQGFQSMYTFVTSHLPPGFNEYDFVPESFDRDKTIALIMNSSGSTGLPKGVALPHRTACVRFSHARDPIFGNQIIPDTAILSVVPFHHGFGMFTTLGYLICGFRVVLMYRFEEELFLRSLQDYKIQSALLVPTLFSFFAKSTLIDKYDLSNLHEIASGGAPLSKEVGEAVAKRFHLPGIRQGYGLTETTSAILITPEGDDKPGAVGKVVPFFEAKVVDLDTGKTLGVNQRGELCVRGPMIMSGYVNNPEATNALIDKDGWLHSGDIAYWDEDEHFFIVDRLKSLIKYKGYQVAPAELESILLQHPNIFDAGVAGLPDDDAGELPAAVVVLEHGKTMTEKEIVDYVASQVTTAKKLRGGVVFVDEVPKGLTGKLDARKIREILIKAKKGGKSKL
* hit, by the source's call; x = no result shown; ! = not confirmed by another sample.

SMILES	TROY signal inh	LGR2 inh	TWEAK-Fn14 inh	HSP90 refold inh	others
COC(=O)[C@H]1[C@H](CO)[C@H]2Cn3c(ccc(-c4cccnc4)c3=O)[C@@H]1N2CCc1ccccc1	x	4.8	x	x
Cc1ccc(CN2CCCN(Cc3ccc(C)cc3)S2(=O)=O)cc1	-0.2	-6.1	6.5	18.0*	HSP90 inh confirm=7.3;luciferase ctr=-1.4
O=C(Cc1ccccn1)N1CCCCN2[C@@H](CO)[C@@H](c3ccc(-c4ccc(F)cc4)cc3)[C@@H]2C1	x	0.6	x	x
Cc1[nH]nc2ccc(-c3cncc(OC[C@@H](N)Cc4c[nH]c5ccccc45)c3)cc12	77.2*	x	98.0*	x
Cc1ccc(N(C)C(=O)Oc2ccc(C(=O)c3ccc(Cl)cc3)cc2)cc1	x	x	67.8*	0.7
COc1ccc(-c2ccc([C@@H]3[C@@H](CO)N4CCCCN(C(=O)Cc5ccccc5)C[C@H]34)cc2)cc1	x	0.2	x	x
COc1ccc(Br)cc1CN1CCN(C(=O)Cc2ccccc2)CC1	x	x	82.0*	3.0
Cc1ccc(N/N=C/c2c(O)n(-c3ccccc3)c(=O)[nH]c2=O)cc1	5.7	1.9	11.1	24.0*
COc1ccc(CC(=O)N2CCN(C)CC2)cc1	4.6	x	18.4	2.5
O=C(CCS(=O)(=O)c1ccc(Br)cc1)N1CCC2(CC1)OCCO2	-8.8	x	1.1	77.7*	HSP90 inh confirm=-4.6;luciferase ctr=-11.3
O=C(NC1CCCCC1)Oc1cc2oc(=O)sc2cc1Cl	0.4	-2.7	11.7	17.7*	HSP90 inh confirm=1.7;luciferase ctr=-6.6
CN(C)c1ccc(/C=C/c2cc[n+](C)c3ccccc23)cc1	47.5	33.1	52.9*!	1.6
CC12CC[C@H]3[C@@H](CCC4(O)C[C@H](O)CCC34/C=N/NC(=O)c3ccccc3O)C1(O)CCC2C1=CC(=O)OC1 (some centres undefined)	-7.3	39.4	-25.1	-2.0
COc1ccccc1OCCCn1cc(C=O)c2ccccc21	35.2	-74.1	27.9	18.1*	HSP90 inh confirm=21.5*;luciferase ctr=-18.1
CC=Cc1ccc2n(c1=O)C[C@@H]1[C@@H](CO)[C@H](C(=O)OC)[C@H]2N1CC1CCOCC1 (mixture of isomers)	x	4.0	x	x
COc1ccc(C#Cc2ccc([C@H]3[C@H]4CN(C(=O)Cc5ccncc5)CCCCN4[C@H]3CO)cc2)cc1	x	-0.1	x	x
COc1ccc(CN2CCN(C(=O)Cc3ccccc3)CC2)c(OC)c1	2.2	-13.5	-26.9	-0.2
CC=Cc1ccc2n(c1=O)C[C@H]1[C@H](CO)[C@@H](C(=O)OC)[C@@H]2N1CC1CCCC1 (mixture of isomers)	x	-2.3	x	x
O=C(Cc1ccccn1)N1CCCCN2[C@H](CO)[C@@H](c3ccc(-c4ccccc4F)cc3)[C@@H]2C1	x	7.0	x	x
O=C(Cc1ccccc1)N1CC2(C1)[C@H](c1ccccc1)[C@@H](CO)N2Cc1cccc(Cl)c1	x	-8.4	x	x
COc1cc(C(c2c(C)[nH]n(-c3ccccc3)c2=O)c2c(C)[nH]n(-c3ccccc3)c2=O)cc(OC)c1OC	-27.9	-5.8	-3.0	55.7*	HSP90 inh confirm=-8.7;luciferase ctr=-3.8
O=C(O)[C@@H]1[C@@H](CO)[C@@H]2Cn3c(ccc(C4=CCCCC4)c3=O)[C@H]1N2CCc1ccccc1	x	-7.9	x	x
CCOC(=O)C1CCN(/C=C2/C(=O)NC(=O)N(c3ccc(OCC)cc3)C2=O)CC1	-9.7	-17.2	18.3	23.7*	HSP90 inh confirm=-1.8;luciferase ctr=-4.5
COc1ccc(-c2ccc3n(c2=O)C[C@@H]2[C@@H](CO)[C@H](C(=O)O)[C@H]3N2C(=O)c2ccccc2F)cc1	x	0.6	x	x
CCCN1[C@@H]2c3ccc(-c4ccccc4)c(=O)n3C[C@H]1[C@H](CO)[C@H]2C(=O)OC	x	-7.8	x	x
SMILES	TROY signal inh	LGR2 inh	TWEAK-Fn14 inh	HSP90 refold inh	others
O=C(Cc1ccccn1)N1CC2(C1)[C@@H](c1ccccc1)[C@@H](CO)N2Cc1ccccn1	x	10.5	x	x
C/C=C/c1ccc(C2[C@@H]3CN(Cc4cccc(F)c4)C[C@H]2N3)cc1 (some centres undefined)	x	1.1	x	x
CN(C)C(=O)Oc1ccc(-c2cn3cc(Cl)ccc3n2)cc1	-37.5	39.0	49.5	32.5*	HSP90 inh confirm=33.6*;luciferase ctr=21.4*
CC(=O)OC[C@]12CCC(C)=C[C@H]1O[C@@H]1[C@H](O)[C@@H](OC(C)=O)[C@@]2(C)[C@]12CO2	83.9*	103.9*	98.2*	x
CC(=O)Nc1ccc(OC(=O)N(C)c2ccc(C)cc2)cc1	-3.2	-8.2	7.8	2.8
Cc1ccc(/C=C2\C(=O)NC(=S)N(c3ccccc3F)C2=O)s1	-7.3	87.6*	46.8	2.2
COC(=O)C(O)(c1c(C)[nH]n(-c2ccccc2)c1=O)C(F)(F)F (centres undefined)	-43.5	x	1.9	3.5
CC(C)CC#Cc1ccc([C@H]2[C@@H](CO)N3CCCCN(C(=O)Cc4ccccn4)C[C@H]23)cc1	x	-4.9	x	x
CC(=O)c1c(O)n(-c2cccc(Cl)c2)c(=O)[nH]c1=O (tested in a mixture with another compound)	9.5	-12.5	0.3	-9.0
COc1ccc(C#Cc2ccc([C@H]3[C@H]4CN(C(=O)Cc5cccnc5)CCCCN4[C@H]3CO)cc2)cc1	x	-36.6	x	x
CCOP(=O)(CCP(=O)(OCC)OCC)OCC.C[CH2][Sn]([Cl])([Cl])[CH2]C	41.4	23.2	57.9*	x
COC(=O)C(O)(c1ccc(NC(=S)NC(=O)c2ccc(Cl)cc2Cl)c(C)c1)C(F)(F)F (centres undefined)	63.7*	14.4	55.6*	1.9
CCCCC(CC)COCCCN=Cc1c(O)[nH]c(=S)[nH]c1=O (centres undefined)	6.4	0.7	59.6*	1.2
Cc1ccc(O)c(C(=O)c2cc(C(=O)NCc3ccccc3)c(=O)n(Cc3ccccc3)c2)c1	15.9	11.8	4.1	-0.2
Oc1cc(Cl)ccc1Oc1ccc(Cl)cc1Cl	51.1*	x	49.8	x
Cc1cccc(S(=O)(=O)N2[C@@H]3Cn4c(ccc(-c5cccc(F)c5)c4=O)[C@H]2[C@@H](C(=O)O)[C@@H]3CO)c1	x	21.0	x	x
Oc1c(Cl)c(Cl)c(Cl)c(Cl)c1Cl	63.6*	x	5.2	x
CCn1nc(/C=C/c2ccccc2)nc2c(=O)n(C)c(=O)nc1-2	83.4*	104.3*	106.2*	85.2*	HSP90 inh confirm=96.2*;luciferase ctr=87.7*
N#Cc1cccc(-c2ccc([C@H]3[C@@H](CO)N4CCCCN(C(=O)Cc5cccnc5)C[C@H]34)cc2)c1	x	8.6	x	x
COc1ccc(N2C(=O)NC(=O)/C(=C\c3cn(C)c4ccccc34)C2=O)cc1	-20.3	-3.9	-22.9	27.9*	HSP90 inh confirm=-1.3;luciferase ctr=-4.1
CC1CN=C(NC(C)c2ccccc2)S1 (centres undefined)	-1.8	-11.7	3.1	17.2*	HSP90 inh confirm=-4.4;luciferase ctr=-8.4
COC(=O)[C@@H]1[C@@H](CO)[C@@H]2Cn3c(ccc(C4=CCCCC4)c3=O)[C@H]1N2C(=O)Cc1ccccn1	x	-14.1	x	x
COc1ccc(-n2c(/C=C/c3ccc(O)cc3)nc3ccccc3c2=O)cc1	10.6	9.0	19.2	4.1
